# Measured values as given in PubChem BioAssay (EPA / NIEHS).
# Activity calls are given as the source filed them. Rule for the calls: active = hit-call score of the fitted dose curve at least 0.9, where 1 is the maximum; inactive = score below 0.9.
# Assay: ATG_M_06_CIS: Attagene CIS-FACTORIAL HepG2 Assay for M06 Transcription Factor (Internal Marker) (AID 2282950)
# Conditions: HepG2 Attagene CIS-FACTORIAL M06 internal marker reporter; actives raise or lower the signal
# Experimental: ATG_CIS is a cell-based, multiplexed-readout assay that uses HepG2, a human liver cell line, with measurements taken at 24 hours after chemical dosing in a 24-well plate.ATG_M_06_CIS is one of 52 assay component(s) measured or calculated from the ATG_CIS assay. It is designed to make measurements of mRNA induction, a form of inducible reporter, as detected with fluorescence intensity signals by Reverse transcription polymerase chain reaction (RT-PCR) and Capillary electrophoresis technology.Data from the assay component ATG_M_06_CIS was analyzed into 1 assay endpoint. This assay endpoint, ATG_M_06_CIS, was analyzed with bidirectional fitting relative to DMSO as the negative control and baseline of activity. Using a type of inducible reporter, measures of mRNA for gain or loss-of-signal activity can be used to understand the background control at the transcription factor-level as they relate to the gene . Furthermore, this assay endpoint can be referred to as a secondary readout, because this assay has produced multiple assay endpoints where this one serves a background control function. To generalize the intended target to other relatable targets, this assay endpoint is annotated to the background measurement intended target family, where the subfamily is internal marker.
# Human liver HepG2 cells are transiently transfected with multiple reporter transcription units (MRTUs) in 6-well plates using FuGene 6 reagent (Roche; 3 ml FuGene/1 mg DNA). The MRTU constructs are regulated by a cis-regulating element (promoter). […] A major difference between the CIS and TRANS system is that in CIS activities of endogenous TFs are measured, whereas the TRANS assay evaluates changes in activities of exogenous, chimeric NR-Gal4 proteins. […] At the end of 24 hour incubation, total RNA was isolated using TriZol reagent (Invitrogen). The isolated RNA is then reverse-transcribed using oligo(dT) primer and Mo-MLV reverse transcriptase (Invitrogen) with DNAse I (Ambion) treatment for 30 min. The one-tenth of the produced cDNA was amplified by PCR using Taq DNA polymerase (Invitrogen) and two reporter sequence-specific primers. The PCR products were fluorescently labeled by primer extension with 6-arboxyfluorescein (6-FAM) 5'-labeled reporter sequence-specific primer (2 min at 95 C, 20 s at 68 C and 10 min at 72 C) and these products were digested with 5U of HpaI (New England Biolabs) for 2h at 37 C. The fragments were purified using Qiaquick PCR columns (Qiagen), analyzed on an ABI 3130xL genetic analyzer (Applied Biosystems) with peak positions identified by using a set of X-rhodamine (ROX)-labeled MapMarker1000 molecular weight standards (BioVentures). The raw capillary electrophoresis data was processed using Attagraph software (Attagene).
row,SMILES,outcome
1,CCOC(=O)CCCCCCCCC(=O)OCC,inactive
2,CC1(C)CC(N)CC(C)(CN)C1 (stereo not given),inactive
3,CCCC[N+](C)(CCCC)CCCC,inactive
4,CCCCCCCC1CCCC1=O (stereo not given),inactive
5,CC(=O)OC(C)(C)C,inactive
6,CCCCCc1cccc(=O)o1,inactive
7,CC(=O)OC/C=C(C)/C=C/C=C(C)/C=C/C1=C(C)CCCC1(C)C,inactive
8,c1coc(CNc2ncnc3nc[nH]c23)c1,inactive
9,c1ccc(OCCOc2ccccc2)cc1,inactive
10,O=C(C=Cc1ccccc1)OCCCc1ccccc1,inactive
11,CCCCCCCCCCCCCC(=O)OCC,inactive
12,O=C(OCc1ccccc1)c1ccccc1O,inactive
13,C=COCC1CCC(COC=C)CC1 (stereo not given),inactive
14,CC(CO)c1ccccc1 (stereo not given),inactive
15,COC(=O)C(C)Oc1ccc(Oc2ncc(C(F)(F)F)cc2Cl)cc1 (stereo not given),inactive
16,FC(F)(F)c1ccc(Cl)c(Cl)c1,inactive
17,CCCCCCCCSCc1cc(C)c(O)c(CSCCCCCCCC)c1,inactive
18,CCCCN(CCO)CCO,inactive
19,CC(=O)CCC(=O)O,inactive
20,Cc1ccccc1S,inactive

row,SMILES,outcome
1,CCC(C)C1CCCCC1=O (stereo not given),inactive
2,CC12CCC(C1)C(C)(C)C2O (stereo not given),inactive
3,CC(C)C(=O)OCC=Cc1ccccc1,inactive
4,CCC(C)(CCCC(C)C)OC(C)=O (stereo not given),inactive
5,CC/C=C\CCCCO,inactive
6,CC1=CCC(C(C)C)=CC1,inactive
7,C[C@H](CCC(=O)O)[C@H]1CC[C@H]2[C@@H]3CC[C@@H]4C[C@H](O)CC[C@]4(C)[C@H]3CC[C@]12C,inactive
8,Nc1ccc(N)c([N+](=O)[O-])c1,inactive
9,CC1=CC[C@@H]2C[C@H]1C2(C)C,inactive
10,Nc1ccn([C@H]2CC[C@@H](CO)O2)c(=O)n1,inactive
11,CC1COC(=O)O1 (stereo not given),inactive
12,CCCCCCCCCCCCS,inactive
13,C=CCOC(=O)/C=C\C(=O)OCC=C,inactive
14,CC(=O)OC(C)(C)C1CC=C(C)CC1 (stereo not given),inactive
15,CC(C)(O)C(=O)c1ccc(OCCO)cc1,inactive
16,N#CCCNCCC#N,inactive
17,Cc1cccc(O)c1,inactive
18,C=CC(C)CCCC(C)(C)O (stereo not given),inactive
19,CNC(=C[N+](=O)[O-])NCCSCc1ccc(CN(C)C)o1,inactive
20,NC(N)=S,inactive
